Experimental data reported in PubChem BioAssay AID504833 (Johns Hopkins Ion Channel Center, 2011).
Screen size: about 2,500 compounds; about 2,200 (88%) were called active. The set was probably picked from earlier hits. Only a sample is shown. A number with no mark means an inactive call.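 How the source made its calls: active means primary screen active, with duplicate mean activation above negative control mean plus 3 SD (cut at about 11% in these data); inactive means the rest.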

target: High affinity choline transporter 1 (Homo sapiens) (UniProt Q9GZV3); assay: CHT activators, confirmation, cell-based, membrane potential dye, duplicate (AID 504833); settings: CHT-expressing cells, membrane potential dye fluorescence (FDSS); at 10 µM; hits give high values; % of choline EC20–EC90 response window; HEK293 expressing CHT LV-AA mutant; choline added at its EC20
Sequence (Q9GZV3 whole entry, looked up): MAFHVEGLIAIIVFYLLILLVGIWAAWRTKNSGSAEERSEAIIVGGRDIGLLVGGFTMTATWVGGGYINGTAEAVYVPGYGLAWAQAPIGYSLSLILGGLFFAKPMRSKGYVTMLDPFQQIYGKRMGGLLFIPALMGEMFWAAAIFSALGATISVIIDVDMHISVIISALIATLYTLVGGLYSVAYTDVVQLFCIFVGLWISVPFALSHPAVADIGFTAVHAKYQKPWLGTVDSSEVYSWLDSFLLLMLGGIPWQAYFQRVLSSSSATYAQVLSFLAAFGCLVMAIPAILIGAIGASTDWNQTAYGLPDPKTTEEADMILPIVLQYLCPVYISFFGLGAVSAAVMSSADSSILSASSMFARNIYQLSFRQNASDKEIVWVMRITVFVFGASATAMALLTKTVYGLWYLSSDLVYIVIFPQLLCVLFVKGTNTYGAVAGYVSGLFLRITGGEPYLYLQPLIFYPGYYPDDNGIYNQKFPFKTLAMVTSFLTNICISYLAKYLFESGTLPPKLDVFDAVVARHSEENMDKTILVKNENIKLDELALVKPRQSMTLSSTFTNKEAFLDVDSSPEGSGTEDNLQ

| Structure (SMILES) | activation |
| --- | --- |
| CCN1C(=NCCc2cccnc2)N[C@@H](c2ccccc2)[C@H](C(=O)OC)[C@H]1C | 14% (active) |
| CCCCCCCCCCOC(=O)Cn1c(COc2ccc(C)cc2)[n+](C)c2ccccc21 | 49.5% (active) |
| Cc1ccccc1C(=O)NCC(c1ccco1)N1CCc2ccccc21 (stereo unspecified) | 9.36% |
| CN1CCc2c(sc3c2c(NCc2ccco2)nc2nnnn23)C1 | 73.5% (active) |
| Cc1nnc(-c2ccc(Oc3ccc(C)c(C)c3)c([N+](=O)[O-])c2)o1 | 15% (active) |
| CCn1cc(S(=O)(=O)c2cccc(C)c2)c(=O)c2cc(F)c(N3CCN(C)CC3)cc21 | 52.5% (active) |
| CN(C)c1ccnc(Nc2ccc(F)cc2)c1C#N | 52.3% (active) |
| CCOC(=O)c1cn(CC)c2cc(F)c(F)cc2c1=O | 50.9% (active) |
| Nc1ccccc1SCc1cc([N+](=O)[O-])cc2c1OCOC2 | 33.2% (active) |
| C[C@H]1CCC(=O)N([C@H](CSc2ccccc2)Cc2ccccc2)CC1 | 12% (active) |
| COc1cc2c(cc1OC)C(Nc1ccc(S(N)(=O)=O)cc1)=NC(C)(C)C2 | 71.7% (active) |
| CC(=O)c1ccccc1OCc1ccc(C(=O)c2ccccc2)cc1 | 25% (active) |
| Clc1ccc(COn2c(-c3ccc(Cl)cc3Cl)nc3ncccc32)cc1 | 36.3% (active) |
| COc1ccc(Nc2nnc(C)c3ccccc23)cc1 | 38.3% (active) |
| COc1nc(N=C(N)N)nc2c(C)cccc12 | 40.5% (active) |
| Cc1ccc2c(c1)N(CC(=O)N(Cc1ccccn1)Cc1ccco1)C(=O)C(C(C)C)O2 (stereo unspecified) | 30.6% (active) |
| Cc1cc(=O)oc2c(C)c(OC(C)C(=O)NC3CCN(Cc4ccccc4)CC3)ccc12 (stereo unspecified) | 56.9% (active) |
| Cc1nc2ccccc2c(=O)n1CCCn1ccnc1 | 22.6% (active) |
| CCCCN(CCCC)CC(O)Cn1c2ccccc2c(=O)c2ccccc21 (stereo unspecified) | 44.6% (active) |
| CC1(C)Cc2c(sc3nc4n(c(=N)c23)CCCCC4)CO1 | 40.2% (active) |
| CCN1CCCC1CNC(=O)c1cc2c(=O)n(C)c3ccccc3c2n1C (stereo unspecified) | 44.7% (active) |

| Structure (SMILES) | activation |
| --- | --- |
| C[C@]1(C(=O)NCCc2c[nH]c3ccccc23)C=C[C@@H](Cc2ccccc2)N1C(=O)c1ccccc1 | 10.8% (active) |
| Cc1c(C)c2c(OCC(=O)N[C@@H](C(=O)O)c3ccccc3)cc3c(c2oc1=O)CCC(C)(C)O3 | 7.79% |
| Cc1c(CCOC(=O)CC23CC4CC(CC(C)(C4)C2)C3)sc[n+]1Cc1ccc([N+](=O)[O-])cc1 | 26.9% (active) |
| C=CCNc1nnc(C)c2ccccc12 | 55.7% (active) |
| CN(C)/C=C/C(=O)c1cnc2sccn2c1=O | 42.8% (active) |
| Clc1ccc(C[n+]2cc(-c3ccc(Cl)cc3)n3c2CCC3)cc1 | 57.3% (active) |
| CN1CCN(c2nc(Nc3ccc(O)cc3)nc3ccccc23)CC1 | 44.2% (active) |
| COc1ccccc1NC(=O)CSc1nnc(-c2ccoc2C)n1CCc1ccccc1 | 3.73% |
| Cn1c(=O)[nH]c(=O)c2c1nc(N1CCN(CCO)CC1)n2CCSc1nc2ccccc2s1 | 69.4% (active) |
| CC1=CC(C)(C)N(C(=O)CSc2nnc(-c3ccccc3)o2)c2ccc(C)cc21 | 7.25% |
| CCn1c(/C=C/Nc2ccccc2)[n+](CC)c2ccc(C(=O)OCC(F)(F)F)cc21 | 68.4% (active) |
| CC(=O)N1CC[n+]2c(-c3ccc([N+](=O)[O-])cc3)csc21 | 38.1% (active) |
| CCCCCCCCCCOC(=O)Cn1c(COc2cccc(OC)c2)[n+](C)c2ccccc21 | 63.2% (active) |
| Cn1c(=NC(=O)c2cnccn2)sc2ccccc21 | 55.7% (active) |
| Cc1ccc(-n2c(C)cc(/C=N\NC(=O)CC(=O)NC(C)C)c2C)cc1 | 33.2% (active) |
| Cc1nnc(C)c2c(C)n(N)c(C)c12 | 19.2% (active) |
| CC(C)CC(COCc1ccc(Cl)cc1)N1CCN(C(=O)c2ccc(C(F)(F)F)cc2)CCC1=O (stereo unspecified) | 33.6% (active) |
| COc1ccccc1NC(=O)CN(c1ccccc1OC)S(=O)(=O)c1ccccc1 | 12% (active) |
| COc1cccc(C(=O)NC(=O)Nc2nc(C)cc(C(F)(F)F)n2)c1 | 49.4% (active) |
| COc1cc2c(cc1OC)C(c1cccc([N+](=O)[O-])c1)=NCC2 | 68.6% (active) |
| Cn1c(=O)n(Cc2ccco2)c(=N)c2c3c(sc21)CCCC3 | 30.6% (active) |

| Structure (SMILES) | activation |
| --- | --- |
| COc1ccc(Cn2c(-c3ccc(Cl)cc3)c[n+]3ccccc23)cc1 | 73.3% (active) |
| O=C1c2ccccc2C(=O)c2c1cccc2N1CCN(CCO)CC1 | 47.2% (active) |
| Cc1cc(NC(=O)c2cnn3cccnc23)n(-c2ccccc2)n1 | 52.8% (active) |
| CCOc1ccc(C2c3[nH]c4ccccc4c3CCN2Cc2cccn2-c2ncccn2)cc1 (stereo unspecified) | 17.1% (active) |
| Nc1scc[n+]1Cc1cccc2cccnc12 | 42.7% (active) |
| O=C(Nc1ccncc1)c1ccc(Cl)c([N+](=O)[O-])c1 | 35.4% (active) |
| Cc1nc(N=C(N)N)nc2c(C)cccc12 | 49.8% (active) |
| CC(Sc1nc2ccccc2c(=O)n1Cc1ccco1)C(=O)c1ccccc1 (stereo unspecified) | 16.9% (active) |
| Cc1cccn2c(=O)c3cc(C#N)c(=O)n(CCCN4CCOCC4)c3nc12 | 42.7% (active) |
| COC(=O)c1sc(C(F)(F)F)c(-c2ccccc2)c1S(=O)(=O)N(C)C | 27.1% (active) |
| O=C(Nc1ccccc1N1CCN(c2ccccc2)CC1)c1cccc(F)c1 | 36.2% (active) |
| CCOC(=O)c1cccnc1NC(=O)c1ccncc1 | 35.3% (active) |
| COc1ccc2c(c1)cc1n2CCN=C1NN | 49% (active) |
| COC(=O)c1ccc(C(NC(=O)OCc2ccccc2)/C(C)=C/[C@@H](C)C(=O)NCc2ccc(OC)c(OC)c2)cc1 (stereo partly specified) | 22.6% (active) |
| CCCCn1c(N)c(N(CCC(C)C)C(=O)c2ccc(COc3ccccc3)o2)c(=O)[nH]c1=O | 24.5% (active) |
| O=C(c1ccc(F)c(S(=O)(=O)N2CCOCC2)c1)N(CCc1ccccc1)Cc1ccccc1 | 19.7% (active) |
| COc1ccc2nc(/N=C(\N)NC(=O)Nc3ccccc3)nc(C)c2c1 | 6.06% |
| Cc1nc2c(-c3ccccc3)c(C)[nH]n2c(=O)c1Cl | 8.04% |
| CN1CCN(c2cc3c(cc2F)c(=O)c(C(=O)O)cn3CCF)CC1 | 63.4% (active) |
